Experimental findings from PubChem BioAssay AID1672 (Johns Hopkins Ion Channel Center, 2009) are described below.

The whole screen tested about 310,000 compounds, of which about 2,600 (0.84%) were called active.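 The calls were made as follows: active = fluorescence ratio B-score at or below minus 3 SD of library scores, with starting-brightness B-score within 2 SD (cut at about -4.2 in these data); inactive = the rest.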 The list comes from a sample in which actives are over-represented; it also holds similar structures and randomly drawn compounds.

This experiment deals with Inward rectifier potassium channel 2 (Mus musculus) (UniProt P35561). Description: blocks the mouse Kir2.1 inward-rectifier potassium channel (AID 1672).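 Also: channel flux triggered by added potassium and thallium sulfate stimulus; B-score of peak minus minimum fluorescence over baseline after thallium stimulus; more negative B-score means stronger Kir2.1 block with less thallium influx.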 The conditions noted are these: HEK293-Kir2.1, FluxOR thallium flux fluorescence; at 10 µM; active compounds read low.
Sequence of Inward rectifier potassium channel 2 (Mus musculus) (P35561 whole entry, looked up): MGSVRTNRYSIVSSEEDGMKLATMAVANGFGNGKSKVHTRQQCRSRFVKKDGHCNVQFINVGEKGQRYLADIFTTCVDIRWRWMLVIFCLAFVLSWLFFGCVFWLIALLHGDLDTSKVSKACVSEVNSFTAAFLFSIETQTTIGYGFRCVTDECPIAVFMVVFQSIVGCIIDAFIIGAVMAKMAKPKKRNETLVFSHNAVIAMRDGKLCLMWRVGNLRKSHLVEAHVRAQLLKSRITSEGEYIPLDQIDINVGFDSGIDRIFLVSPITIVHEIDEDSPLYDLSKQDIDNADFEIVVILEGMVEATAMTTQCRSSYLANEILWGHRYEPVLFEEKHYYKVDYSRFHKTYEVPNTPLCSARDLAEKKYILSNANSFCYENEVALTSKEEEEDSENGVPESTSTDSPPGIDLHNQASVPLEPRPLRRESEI
Consider `c1ccc(C2NCc3ccccc3-n3cccc32)cc1` (stereo not given), for which the B-score is -6.08 (active). As for `Oc1cc2c(cc1CN1CCN(c3ccccc3)CC1)OCO2`, the B-score is -0.91 (inactive). Then `COc1ccc(CNCCc2c[nH]c3ccccc23)cc1OC`, with 0.17 (inactive); and `CC(c1ccccc1)(c1ccccc1)c1ccncc1`, with -4.28 (active). The value for `c1ccc(CCN2CCC3(CC2)OCCO3)cc1` was 1.88 (inactive); that for `COc1ccc2c(c1)[C@]13CCCCC1C(C2)N(C)CC3` (stereo not given in full) was -0.18 (inactive). `C=CC12CN(C)[C@@H]3C4CO[C@H](C[C@H]41)[C@]1(C(=O)Nc4ccccc41)[C@@H]32` (stereo not given in full): the B-score was -0.31 (inactive). Then `O=c1c2ccccc2nc(/C=C/c2ccco2)n1-c1ccccc1O`, with -0.02 (inactive); and `Cc1cc2ccccn2c1C(C[N+](=O)[O-])c1c(F)cccc1Cl` (stereo not given), with -0.86 (inactive); and `COc1ccc(Br)cc1CNCCc1cccc(Cl)c1`, with -10.4 (active).

Regarding `CC[C@H]1CC2CN3CCc4c([nH]c5ccccc45)C(C(=O)OC)(C2)C13` (stereo not given in full), the B-score is -2.28 (inactive).

As to `CCN1C(=O)C(=Cc2c(C)n(CC(=O)NCC3CCCO3)c3ccccc23)C(=O)N(CC)C1=S` (stereo not given), the B-score is 1.19 (inactive). Then `O=C(Cc1ccccc1)N1CCN(C2CCCCCC2)CC1`, with -1.16 (inactive); and `CCOC(=O)C1(CCc2ccccc2)CCN(Cc2ccco2)CC1`, with -2.11 (inactive); and `CCOc1ccc(-c2cc(C)[n+](CCN(CC)CC)c(-c3ccc(OCC)cc3)c2)cc1`, with -4.58 (active). For the compound `Cc1nn(-c2ccccc2)c(C)c1NC(=O)COC(=O)Cc1ccccc1`, the B-score is -0.02 (inactive).

Consider `COC(=O)C1=C(c2ccccc2)C[C@@H]2CC[C@H]1N2C(=O)NCc1ccco1`, for which the B-score is -0.88 (inactive). Turning to `COc1ccccc1C1=NCc2nnc(CSC)n2-c2ccc(Cl)cc21`, the B-score was 0.29 (inactive). As to `COC(=O)C1=C(c2cc3ccccc3o2)C[C@@H]2CC[C@H]1N2C(=O)NC1CCCCC1`, the B-score was -0.65 (inactive). The value for `Cc1ccc(S(=O)(=O)N(C)c2ccc(C(=O)NCC3(N(C)C)CCCCC3)cc2)cc1` was 0.21 (inactive); that for `CCCCCn1c(=O)c(C(=O)NCc2ccccc2)c(O)c2ccccc21` was 1.46 (inactive). Then `C/C(=N/O)c1ccc2ccc3ccccc3c2c1`, with -0.33 (inactive); and `CCOc1cccc(=NC2CCCCC2)c2c(C)[nH]c(C)c12`, with -6.51 (active); and `COC(=O)C1=C(c2ccccc2)C[C@@H]2CC[C@H]1N2C(=O)N1CCCCC1`, with -0.79 (inactive). Regarding `COc1ccc(N2C(=O)/C(=C/c3ccco3)C(=O)NC2=S)cc1`, the B-score is -1 (inactive).

With `CN(c1ccccc1)c1ccc([N+](=O)[O-])c2nonc12`, the B-score is -1.89 (inactive).

On to `CCCCCCCCCCCCn1ccc(=N)cc1`, for which the B-score is -13 (active). The value for `COc1ccc(C2NCc3ccc4c(c3-n3cccc32)OCO4)cc1OC` (stereo not given) was -0.31 (inactive).

Regarding `O=C(Cc1ccccc1[N+](=O)[O-])N1CCN(Cc2ccc3c(c2)OCO3)CC1`, the B-score is 0.65 (inactive). Then `Fc1ccc(N2CCN(Cc3ccc4c(c3)OCO4)CC2)cc1`, with -6.26 (active); and `CN(C)CCN(CC1CCCN(Cc2ccccc2F)C1)C(=O)Cc1ccc(F)c(F)c1` (stereo not given), with -0.57 (inactive). As for `COC(=O)N(c1ccc(OC)cc1)P1(=S)OCCC(C)O1` (stereo not given), the B-score is -0.02 (inactive).

With `O=C1N=c2ccccc2=C/C1=C\c1c(O)[nH]c(=S)[nH]c1=O`, the B-score is 0.39 (inactive). Then `O=C(C1CC(=O)N(C2CCCC2)C1)N1CCC2(CC1)OCCO2` (stereo not given), with 0.05 (inactive); and `COC(=O)C1=C(c2cc3ccccc3s2)C[C@@H]2CC[C@H]1N2C(=O)NCc1cccc2ccccc12`, with 2.94 (inactive); and `CCCCn1c(=O)c(C(=O)Nc2ccccc2Cl)c(O)c2ccccc21`, with -1.32 (inactive). The value for `NCCc1c[nH]c2ccc(O)cc12` was -0.71 (inactive); that for `Clc1ccc2nc3c(c(-c4ccccc4)c2c1)CNCC3` was -7.18 (active).

Take `COc1cccc(N2C(=O)NC(=O)/C(=C\c3cn(C)c4ccccc34)C2=O)c1`: the B-score was 0.09 (inactive). The value for `Cc1nc2ccccn2c1P(=S)(N1CCCCC1)N1CCCCC1` was -5.35 (active); that for `CCC(C)n1c(O)c(/C=N/Nc2nc3c(c(=O)n(C)c(=O)n3C)n2C)c(=O)[nH]c1=S` (stereo not given) was 1.97 (inactive); that for `COc1ccc2c(c1O)-c1cccc3c1[C@@H](C2)N(C)CC3` was -0.89 (inactive). The value for `COc1ccc(CNCCc2ccc3c(c2)OCO3)c(OC)c1OC` was 0.87 (inactive); that for `CNCC(O)c1cc(F)c(OCc2ccccc2)c(OCc2ccccc2)c1F` (stereo not given) was -10.4 (active). Then `COC(=O)C1=C(c2cc3ccccc3s2)C[C@@H]2CC[C@H]1N2C(=O)NC(C)C`, with -1.96 (inactive). `COC(=O)C1=C(c2cc3ccccc3s2)C[C@@H]2CC[C@H]1N2C(=O)NCCO`: the B-score was -0.7 (inactive).

Take `CCN(CC)C(=O)c1ccc(NC(=O)c2sccc2-c2ccccc2)cc1`: the B-score was 0.02 (inactive). Then `COc1ccc(C(=O)CC2C(=O)N(C)C(=O)N(C)C2=O)cc1`, with 0.17 (inactive); and `Cc1ccc(C2CN(C)CC2C(=O)c2ccc(F)cc2)cc1` (stereo not given), with -2.69 (inactive). The value for `CCN1CCN(c2nc3c(c(=O)[nH]2)CCC3)CC1` was 1.68 (inactive).
